From PubChem
Shown are actives, neighbours in structure and some others; about 7.1% of the full set was active somewhere.
ATXN2 expr inh: inhibitors of ATXN2 expression; Potency, µM (doses to about 57 µM), usual class: inhibitors; HEK-293 ATXN2-luciferase reporter, luminescence, 24 h; hit rate 0.72% among 360,000; further: nearly all actives have a fitted effect of over 55% in size
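qHTS (up to 57 uM final) was run with 24 h compound exposure of reporter cells at 37 °C. Each well was multiplexed: SteadyGlo luminescence measured ATXN2-luciferase expression after a fluorogenic Gly-Phe-AFC viability readout (25 uM final).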
SW480 rerep: inducers of DNA re-replication in SW480 colon cancer cells | Potency, µM (highest dose often 46.1 µM), actives largely listed as activators | SW480 DNA re-replication, Hoechst DNA content imaging, 48 h | hit rate 1.8% among 340,000; further: nearly all actives have a fitted effect of over 55% in size
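Compounds, transferred as 23 nL by pin tool, were incubated with cells for 48 hr; DNA content per nucleus was then quantified by Hoechst staining and fluorescence plate imaging.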
PINK1 expr mod: changes PINK1 expression. PINK1 immunofluorescence, high-content cytometry, 24 h. Potency, µM (top dose mostly 76.6 µM), hits mostly activators. hit rate 0.2% among 410,000; active means well fitted activation curve with a large enough effect; inconclusive means small, poorly fitted or top-dose-only effect; cell line not stated here; further: nearly all actives have a fitted effect of over 65% in size
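Stable cell line treated 24 h with compounds at 5 concentrations (CCCP controls), then fixed and immunostained for PINK1 plus nuclear and cell stains; PINK1 immunofluorescence quantified by laser-scanning microplate cytometry.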
S2 tox: viability counter-screen for ATXN expression inhibitors; S2 cells (HEK-293 line with an ATXN2-luciferase reporter) viability, CellTiter-Fluor protease fluorescence, 24 h; Potency, µM (highest dose often 56.7 µM), hits mostly cytotoxic; hit rate 0.49% among 400,000; further: nearly all actives have a fitted effect of over 40% in size
MCF10A rereplic: inducers of DNA re-replication in MCF 10A breast cells; hit rate 2.9% among 350,000; AID 624296; MCF 10A DNA re-replication, Hoechst nuclear intensity, 48 h; Potency, µM (series often up to 46.1 µM), actives largely listed as activators; further: nearly all actives have a fitted effect of over 50% in size
IL-1B inflam inh: blocks inflammasome-driven IL-1 beta release; activity change, % at 57.5 µM; hit rate 4.7% among 360,000; THP-1 LPS/ATP IL-1B secretion, AlphaLISA, 16 h; active compounds read low; in the data active means activity change below about -50%; inconclusive means mostly about -30% to -49%
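Secreted IL-1B measured by AlphaLISA bead assay after 16 h compound exposure of THP-1 cells; compounds (final up to 57.5 uM) added 1 h before LPS (250 ng/mL) and ATP (1.25 mM) stimulation; lower signal means less secretion.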
Numbers stand for hits; – = inactive; ? = inconclusive; · = no result given; [ ] = dose if it differs, or a comment. Unless noted, the call rests on the fitted dose curve; in most records, active means well fitted curve in the direction sought with a large enough effect; inconclusive means small, poorly fitted or top-dose-only effect, or another doubt; inactive means no such curve, though single readings can be large; an effect the other way counts as inactive or inconclusive.

SMILES	ATXN2 expr inh	SW480 rerep	PINK1 expr mod	S2 tox	MCF10A rereplic	IL-1B inflam inh
COc1cc(NC(=O)COCc2cc(-c3ccc(F)cc3)on2)cc(OC)c1OC	–	·	–	?	·	·
COc1ccc(CCNCCC(=O)Nc2c(C)cc(C)cc2C)cc1OC	–	–	–	–	–	-64
COc1ccc(C(CNC(=O)c2oc3ccc(Br)cc3c2C)N2CCCCC2)cc1 (centres undefined)	–	–	?	?	–	-82
COc1cc(/C=C2/CC/C(=C/c3ccc(O)c(OC)c3)C2=O)ccc1O	–	–	–	–	?	–
C/C(=N\Nc1nc(-c2ccccn2)nc2ccccc12)c1ccc(F)cc1	·	?	–	?	–	–
CCOC(=O)Cn1cc(/C=C(\C#N)C(=O)N2CCOCC2)c2ccccc21	–	–	–	–	–	-95
O=C(Cc1ccc(NC(=O)N2CCSc3ncccc32)cc1)NCCc1ccccc1	·	·	–	·	·	·
Cc1ccc(C2(CCNC(C)c3cccs3)CCOC(C(C)C)C2)cc1 (centres undefined)	–	?	?	–	–	-81.2
O=C(Nc1ccc(Oc2cccc(C(F)(F)F)c2)nc1)c1cccs1	?	–	–	–	?	-78
CC(C)c1ccc(C(C)NCCS(=O)(=O)c2ccc(Br)cc2)cc1 (centres undefined)	–	?	–	–	?	-98.5
O=C(O)c1ccc(Nc2nc(-c3cc4ccccc4oc3=O)cs2)cc1O	–[11.3 µM]	?	–	·	13µM	–
CCCN(CC(=O)Nc1ccccc1C)C(=O)c1ccc(N2CCOCC2)c([N+](=O)[O-])c1	–	–	–	–	–	–
O=S(=O)(Nc1ccc(O)c(Sc2nc3ccccc3s2)c1)c1ccc(F)cc1	–	–	–	–	?	–
COc1ccc(C(c2nnnn2C2CCCCC2)N2CCN(c3ccc(OC)cc3)CC2)cc1 (centres undefined)	–	?	–	?	–	–
O=C(Cn1c(=O)n(Cc2ccc(Cl)cc2)c(=O)c2cccnc21)Nc1ccccc1C(F)(F)F	–	·	–	–	·	·
COCCn1c(C)cc(/C=C(\C#N)C(=O)OCC(=O)Nc2ccc(S(N)(=O)=O)cc2)c1C	–	–	–	–	16µM	–
COc1ccccc1NC(=O)CSc1nnc(-c2nonc2NC(C)=O)n1-c1ccccc1	–	·	–	–	·	·
CC1CCN(c2nc(-c3cccnc3)nc3scc(-c4ccccc4)c23)CC1	–	–	–	–	?	–
Cc1cccc(N2CCN(c3nc(C)cc(C)c3C#N)CC2C)c1 (centres undefined)	–	?	–	–	18.4µM	–
CCNC(=S)N1CCN(c2nc(CC)nc3sc4c(c23)CCCC4)CC1	–	–	–	?	?	-57
Cc1ccc2sc(NC(=O)CSc3nc(C)cc(C)c3C#N)nc2c1	–	2.82µM	?	–	–	–
CCc1nnc(NC(=O)CN2CCC(O)(c3ccccc3OC)CC2)s1	–	–	–	–	–	–
Cc1n[nH]c(C)c1S(=O)(=O)N1CCCC(C(=O)NCc2ccc(F)cc2)C1 (centres undefined)	–	–	–	–	0.73µM	–
COc1ccc(C[C@H]2CN3C(=NC[C@H]3Cc3ccccc3)N2CCNC(=O)c2ccc(C)c(Br)c2)cc1	?	–	–	28µM	–	-52
CCNc1nc(NCC)nc(SCCOC(=O)Nc2ccc(Cl)cc2Cl)n1	–	–	–	?	18.4µM	–
SMILES	ATXN2 expr inh	SW480 rerep	PINK1 expr mod	S2 tox	MCF10A rereplic	IL-1B inflam inh
N#C/C(=N\Nc1cccc(C(F)(F)F)c1)C(=O)c1csc(-c2cccnc2)n1	?	–	?	25µM	?	–
OCCCNc1c2ccccc2nc2ccccc12	?	?	–	?	–	-104
O=S(=O)(Nc1cccc2cccnc12)c1ccccc1	8.9µM	23µM	–	?	21µM	-104
COc1ccc2oc(-c3ccc(C)c(NC(=O)COc4cc(C)cc(C)c4)c3)nc2c1	–	·	–	–	·	·
Cc1ccc(-c2nn(CC(=O)NCc3cc(-c4nn(C)c(=O)c5ccccc45)ccc3C)c(=O)c3ccccc23)cc1	11µM	6.5µM	–	13µM	9.2µM	–
COc1ccc(Br)cc1CN(C)CC(O)COc1ccc(Br)cc1 (centres undefined)	?	?	–	–	?	-85.0
Cc1ccc(OC(C)C(=O)Nc2nonc2-c2ccc(Br)cc2)cc1C (centres undefined)	?	·	22µM	?	·	·
O=C(NCCc1ccc(Cl)cc1)c1ccc2c(c1)N(Cc1cccc(Cl)c1)C(=O)c1ccccc1S2(=O)=O	·	·	–	·	·	·
COc1ccc(NC(=O)Nc2ccc(C(=O)N3CCOCC3)cc2)cc1	–	–[9.22 µM]	–	–	–	–
Cc1ccc(-n2nnnc2CNC(=O)c2ccccc2F)cc1C	·	·	–	·	·	·
Brc1ccc2nc(N3CCN(c4ccccc4)CC3)sc2c1	–	–	–	–	–	-74
O=C(COc1ccccc1C(=O)Nc1ccccc1)Nc1ccc2ccccc2c1	·	·	–	·	·	·
COc1ccccc1CCNC(C)CCc1ccc(O)cc1 (centres undefined)	–	–	–	–	–	–
CN1CCN(C(=O)Nc2cccc(-c3ccccc3)c2)CC1	–	16µM	–	–	?	–
OCCN1CCN(c2ncnc3c2c(-c2ccccc2)cn3-c2ccc(Br)cc2)CC1	–	–	–	–	?	-83
O=C(Nc1cccc(Cl)c1)Nc1cccc(Cl)c1	–	–	–	–	?	–
CCOC(=O)c1cc2c(=O)n3ccccc3nc2n(Cc2ccco2)c1=NC(=O)c1cccc(C)c1	–	·	–	·	·	·
CCCS(=O)(=O)NCc1c(C)ncc2c1CCN(C(=O)c1cccc(-c3ccccc3F)c1)C2	·	·	–	–	·	·
COc1ccc(CN2CCc3c([nH]c4ccccc34)C2)c(OC)c1C	–	–	–	–	?	-89.0
COc1ccc(Cl)cc1C(=O)NCC(c1ccco1)N1CCCC1 (centres undefined)	–	–	–	–	–	–
CCOc1ccccc1CNS(=O)(=O)c1ccc(-c2coc(C)n2)cc1	–	·	–	–	·	·
COc1ccccc1N1CCN(C(=O)c2c(C)oc3ncn(CC(C)C)c(=O)c23)CC1	–	·	–	–	·	·
CC(NC(=O)CN1C(=O)COc2ccc(S(=O)(=O)N3CCCCCC3)cc21)c1ccccc1 (centres undefined)	–	·	–	?	·	·
CS(=O)(=O)c1ccc(C(=O)OCC(=O)NC(=O)NC2CCCCC2)cc1[N+](=O)[O-]	·	·	–	·	·	·
Cc1ccccc1NC(=O)Cn1c(=O)n(Cc2ccco2)c(=O)c2cccnc21	–	·	–	–	·	·
CCN(Cc1ccccc1)S(=O)(=O)c1ccc(C(=O)N(CCCN(C)C)c2nc3cc4c(cc3s2)OCO4)cc1	?	?	–	?	–	-73
Cc1ccc(C2=N/C(=C\N3CCCCC3)C(=O)O2)cc1	–	–	–	–	?	-63
